Hits are enriched below; roughly 11% of the tested compounds scored in any of these assays.
NPR1 antag = blocks ANP-stimulated signaling of human Npr1 receptor. P16066. HEK293 hNpr1 GloSensor cGMP, ANP-stimulated luminescence. Potency, µM (titrated, usually from 46.3 µM), hits mostly inhibitors. actives 1.6% (n = 76,000). AID 1347048; calls by dose curve; also: nearly all actives have a fitted effect of over 60% in size
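Compound pre-incubated 30 min at room temperature on GloSensor-loaded HEK293 cells stably carrying hNpr1 and the pGS-40F cGMP biosensor. Stimulation uses hNppA at 0.1 nM final; luminescence is taken at baseline and 20 min post-agonist.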
NIH3T3 tox = NIH 3T3 cell cytotoxicity | NIH 3T3 viability, CellTiter-Glo ATP luminescence, 48-72 h | Potency, µM (series often up to 96.7 µM), usual class: inhibitors | actives 4.3% (n = 94,000) | AID 1345082; also: nearly all actives have a fitted effect of over 55% in size
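Cells were seeded at 400 per well, treated with pin-transferred compound, and kept 48 or 72 hr at 37 °C before CellTiter-Glo addition and luminescence imaging of cellular ATP.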
HEK293 tox = HEK 293 cell cytotoxicity; HEK 293 viability, ATP luminescence (CellTiter-Glo), 48-72 h; Potency, µM (top dose mostly 115 µM), hits mostly inhibitors; actives 6.6% (n = 94,000); also: nearly all actives have a fitted effect of over 60% in size
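Viability of HEK 293 cells, plated at 250 cells/well, was judged by cellular ATP after compound treatment for 48 or 72 hr. Luminescence was imaged 10 min after CellTiter-Glo addition at room temperature.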
FLuc inh-1 = Photinus pyralis luciferase inhibition; actives 2.5% (n = 76,000); Potency, µM (top dose mostly 115 µM), actives largely listed as inhibitors; purified P. pyralis luciferase, luminescence, biochemical; AID 1347043; also: nearly all actives have a fitted effect of over 65% in size
Target sequence (P08659 whole entry, looked up): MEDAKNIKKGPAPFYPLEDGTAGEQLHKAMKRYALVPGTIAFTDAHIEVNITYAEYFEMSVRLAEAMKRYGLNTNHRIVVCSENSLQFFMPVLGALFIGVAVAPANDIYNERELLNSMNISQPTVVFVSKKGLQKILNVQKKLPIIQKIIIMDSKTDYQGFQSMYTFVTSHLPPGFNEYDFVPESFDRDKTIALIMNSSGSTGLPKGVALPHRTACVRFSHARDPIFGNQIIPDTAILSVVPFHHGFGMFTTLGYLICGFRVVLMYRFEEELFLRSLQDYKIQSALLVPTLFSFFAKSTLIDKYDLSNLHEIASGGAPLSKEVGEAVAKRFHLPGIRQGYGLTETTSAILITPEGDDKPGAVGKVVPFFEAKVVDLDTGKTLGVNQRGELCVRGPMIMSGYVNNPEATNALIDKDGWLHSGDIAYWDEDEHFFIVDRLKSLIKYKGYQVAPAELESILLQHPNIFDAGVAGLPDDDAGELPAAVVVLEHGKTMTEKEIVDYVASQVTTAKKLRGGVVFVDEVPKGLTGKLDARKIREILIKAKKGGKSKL
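Luminescence read by CCD imaging after purified firefly luciferase (10nM final) was added to substrate buffer holding 10uM D-luciferin and 10uM ATP, pH 7.5, pre-dosed with compound.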
FLuc SDR -ATP = stabilizes firefly luciferase without ATP; shares compounds with FLuc inh-1; Purified FLuc-C-HiBiT, Nano-Glo HiBiT luminescence, no ATP; Potency, µM (series often up to 32.7 µM), actives largely listed as activators; AID 1963318; actives 7.8% (n = 1,300); also: nearly all actives have a fitted effect of over 55% in size
FLuc SDR ATP = firefly luciferase binding stabilization, ATP added. actives 8.7% (n = 1,300). AID 1963319. Potency, µM (titrated, usually from 32.7 µM), most hits filed as activators. purified FLuc-C-HiBiT + ATP, HiBiT complementation luminescence. shares compounds with FLuc inh-1;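 also: signal reports ligand binding via conformational change of the enzyme rather than luciferase catalysis; nearly all actives have a fitted effect of over 55% in size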
FLuc inh-2 = inhibitors of firefly luciferase enzymatic activity; shares compounds with FLuc inh-1; actives 42% (n = 1,300); Potency, µM (doses to about 32.7 µM), usual class: inhibitors; purified FLuc-C-HiBiT enzyme, luciferin luminescence; AID 1963320; also: nearly all actives have a fitted effect of over 70% in size
Large screens that a line does not name were inactive (follow-up assays come after a bar, where shown). Unless noted, calls follow the shape of the dose curve; as a rule, active = well fitted curve in the direction sought with a large enough effect; inconclusive = small, poorly fitted or top-dose-only effect, or another doubt; inactive = no such curve, though single readings can be large; an effect the other way counts as inactive or inconclusive.

Cc1ccc(-n2c(C3CCN(C(=O)COc4ccc(Cl)cc4C)CC3)n[nH]c2=O)cc1	HEK293 tox inconclusive
O=C1CCN(C(=O)[C@@H]2CCCN2S(=O)(=O)c2ccccc2)CCCCCCN1	NIH3T3 tox inconclusive
COc1ccc(NC(=O)C2CCN(C(=O)c3ncn4c3COC(c3ccccc3)C4)CC2)cc1OC (stereo unspecified)	FLuc inh-1 5.62µM | FLuc SDR -ATP inactive | FLuc SDR ATP inconclusive | FLuc inh-2 3.51µM
Cc1oc(C(O)c2ccccc2)nc1C(=O)Nc1ccc2c(c1)NC(=O)CO2 (stereo unspecified)	HEK293 tox inconclusive, FLuc inh-1 inconclusive
CC(=O)Nc1cccc(-c2ccc(COc3ccc4c(cnn4CCC(=O)O)c3)cc2)c1	NIH3T3 tox inconclusive, HEK293 tox inconclusive, FLuc inh-1 0.71µM | FLuc SDR -ATP inconclusive | FLuc SDR ATP inconclusive | FLuc inh-2 1µM
O=C1NC(C(=O)N2CCN(Cc3ccccc3)CC2)CN1Cc1ccccc1 (stereo unspecified)	none
CC1=NS(=O)(=O)N(C)C=C1C(=O)OCc1nc(-c2ccccc2)no1	HEK293 tox inconclusive
O=C(NCc1ccc(F)cc1)N1CC(Oc2ccc(-c3nc(-c4ccccc4)no3)cc2)C1	NPR1 antag 0.631µM, HEK293 tox inconclusive, FLuc inh-1 2.24µM | FLuc SDR -ATP inactive | FLuc SDR ATP inactive | FLuc inh-2 inactive
COc1cccc(-c2noc(COc3ccccc3Cl)n2)c1	none (no result: NPR1 antag, NIH3T3 tox, HEK293 tox, FLuc inh-1) | FLuc SDR -ATP inactive | FLuc SDR ATP inactive | FLuc inh-2 inconclusive
O=C(c1cccc(Cl)c1)N1CCCC1C(=O)N1CCCC1c1nc2ccncc2[nH]1 (stereo unspecified)	none (no result: NPR1 antag, FLuc inh-1)
O=C(NCc1ccc(F)cc1Cl)C1CCN(C(=O)c2ncn3c2COC(c2ccccc2)C3)CC1 (stereo unspecified)	FLuc inh-1 12.6µM | FLuc SDR -ATP inactive | FLuc SDR ATP inconclusive | FLuc inh-2 inconclusive
O=C(O)c1ccc(-c2noc(-c3ccccc3F)n2)cc1	none (no result: NPR1 antag, NIH3T3 tox, HEK293 tox, FLuc inh-1) | FLuc SDR -ATP inconclusive | FLuc SDR ATP 0.248µM | FLuc inh-2 0.197µM
CCOc1ccc(Cl)cc1CN(C)CC1(O)CCCNC1 (stereo unspecified)	NIH3T3 tox inconclusive, HEK293 tox inconclusive
COc1ccc(CC2CCOC3(CCN(C(=O)CC(C)C)CC3)C2)cc1 (stereo unspecified)	NPR1 antag inconclusive, NIH3T3 tox inconclusive, HEK293 tox inconclusive
O=C(NCc1ccncc1)C1CCN(C(=O)c2ncn3c2COC(c2ccccc2)C3)CC1 (stereo unspecified)	NPR1 antag inconclusive, FLuc inh-1 2.8µM | FLuc SDR -ATP inactive | FLuc SDR ATP 0.88µM | FLuc inh-2 1.8µM
CCCOCCNC(=O)c1c(C)noc1-c1ccc(OC(F)(F)F)cc1	HEK293 tox inconclusive
C[C@@]12CO[C@H](c3ccccc3)C[C@@H]1C[C@@H](N1CCN(Cc3ccc(F)cc3)CC1)C2	HEK293 tox inconclusive (no result: NPR1 antag, FLuc inh-1)
COc1ccc(-c2cc(N3CCCC(NC(=O)c4cc(OC)c(OC)c(OC)c4)C3)n[nH]2)cc1 (stereo unspecified)	NIH3T3 tox inconclusive, HEK293 tox inconclusive, FLuc inh-1 6.3µM | FLuc SDR -ATP inactive | FLuc SDR ATP inactive | FLuc inh-2 5.6µM
COc1ccc(-c2cc3c(cn2)CN(Cc2ccncc2)CCN3)cc1	NPR1 antag inconclusive, NIH3T3 tox inconclusive, HEK293 tox inconclusive, FLuc inh-1 3.2µM | FLuc SDR -ATP inactive | FLuc SDR ATP inconclusive | FLuc inh-2 inconclusive
COc1ccc(-c2noc(Nc3ccc4c(c3)OCCO4)n2)cc1	NPR1 antag inconclusive, FLuc inh-1 0.89µM | FLuc SDR -ATP inconclusive | FLuc SDR ATP inconclusive | FLuc inh-2 1.6µM
Cc1ccc(C(=O)N2c3ccccc3CC2c2nc(C3CC3)no2)cn1 (stereo unspecified)	none (no result: NPR1 antag, FLuc inh-1)
Cc1ccccc1S(=O)(=O)N1CCC(CCC(=O)O)CC1	none
CC(C)(C)c1ccc(-c2cc(C[C@H]3CNCC[C@H]3CC(=O)Nc3ccccc3)no2)cc1	NIH3T3 tox inconclusive, HEK293 tox inconclusive
COCCNC(=O)c1nc2cccnc2n(CCOC)c1=O	none (no result: NPR1 antag, FLuc inh-1)
O=C(COc1ccc(F)cc1)N1CCC(n2cc(-c3nc(-c4ccccc4)no3)nn2)CC1	none
CN(CC[C@H]1CN(C(=O)Cc2cccs2)CC[C@H]1CC(=O)O)c1ccccc1	none
N#Cc1ccc(C(=O)Nc2ccc3c(N4CCCCC4)ncnc3c2)cc1	HEK293 tox inconclusive
CC(C)c1ccc(NC(=O)O[C@@H]2CO[C@H]3[C@@H]2OC[C@@H]3NS(=O)(=O)c2cccs2)cc1	NIH3T3 tox inconclusive, HEK293 tox inconclusive, FLuc inh-1 11µM | FLuc SDR -ATP inactive | FLuc SDR ATP inactive | FLuc inh-2 inconclusive
